From the supplement of paper PMC3334620 come the findings set out here.

Whole data set: some 33,000 sequences, median “E-score (-0.5 to 0.5)” near -0.0059, cut for the highest 2% near 0.26. Only a selection was taken, and the highest values are over-represented in it overall.

This assay addresses T1, Cin5 (UniProt P40917).
T1 sequence: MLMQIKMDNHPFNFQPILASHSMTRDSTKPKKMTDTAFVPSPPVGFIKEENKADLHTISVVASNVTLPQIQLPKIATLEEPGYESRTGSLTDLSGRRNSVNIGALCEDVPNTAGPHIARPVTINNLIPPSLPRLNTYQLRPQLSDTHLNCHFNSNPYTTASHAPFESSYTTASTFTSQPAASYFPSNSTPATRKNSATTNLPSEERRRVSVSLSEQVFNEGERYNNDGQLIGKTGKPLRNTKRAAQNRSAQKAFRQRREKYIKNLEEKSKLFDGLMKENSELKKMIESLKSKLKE
Description: PBM E-score (8-mer binding enrichment) (E-score (-0.5 to 0.5)); higher = stronger / more preferred TF binding. The conditions noted are these: protein concentration: 100 nM; construct: GST-full length. The procedure, abridged: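 Yeast transcription factors, full-length or as DNA-binding domains, were expressed with a GST tag using PURExpress in vitro transcription/translation. At about 100-200 nM they were applied to universal all-10-mer Agilent arrays, double-stranded by primer extension on fresh or once-stripped slides. Fluorescent anti-GST detected bound protein, and masliner normalised the scans. E-scores for ungapped eight-base words, pooled with reverse complements, came from the Universal PBM Analysis Suite.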
Turning to ATACTGAT, the “PBM E-score” value is 0.283. For the sequence ATCTGGGC, the “PBM E-score” value is -0.0822. For the sequence ATTACAAT, the “PBM E-score” value is 0.153. As to ACGGTGGA, the “PBM E-score” value was -0.285.

As to ATTGTGAC, the “PBM E-score” value is 0.0953. Consider AGTCCCTA, for which the “PBM E-score” value is -0.176.

On to GCGCACGC, for which the “PBM E-score” value worked out at -0.12. Turning to CTGATCGC, the “PBM E-score” value was 0.0487.

With CCCACGTA, the “PBM E-score” value was -0.0439. Under GGTATTTA stands 0.0824; under TCCCTTAA, -0.186. As for GCTGTTCC, the “PBM E-score” value was -0.0338. For TATGGGGA, the “PBM E-score” value came to 0.27. With CATTTTAC, the “PBM E-score” value was determined as 0.263. In the case of CATTATAA, the “PBM E-score” value was found to be 0.0881. The same measure for GCGAATTA: 0.266; for ACAACCAT: 0.306; for GGTAGCAC: -0.152. For AGTAGATC, the “PBM E-score” value is -0.0135. Under GCGGATCC stands -0.0308; under ACTCCCGC, -0.0164. On to CACGTCGC, for which the “PBM E-score” value was determined as -0.119. Regarding ACGTCAGC, the “PBM E-score” value is 0.394. For CATAAGCG, the “PBM E-score” value is 0.267. With CTGCCAAA, the “PBM E-score” value worked out at -0.065.

As for CACTATGG, the “PBM E-score” value came to -0.15. CAATAATC: the “PBM E-score” value worked out at 0.233.

Take ATTTAATA: the “PBM E-score” value was determined as 0.295. Turning to GATAAGCA, the “PBM E-score” value amounted to 0.275. Turning to TACCTTCA, the “PBM E-score” value came out at -0.0369. In the case of ACAACCAC, the “PBM E-score” value is 0.0998. For the sequence GCATAAGA, the “PBM E-score” value came out at 0.0468. With CTGTCAGC, the “PBM E-score” value was 0.148.

For CATTACGC, the “PBM E-score” value was 0.0481. Take AATCATTG: the “PBM E-score” value is 0.207. In the case of CATAAGCC, the “PBM E-score” value was 0.245. Under CAGTGCCG stands -0.0996; under AATGGCTA, 0.274; under ACTATAAA, 0.146. On to AGTTCGCA, for which the “PBM E-score” value is 0.0133. In the case of ACGCATAA, the “PBM E-score” value worked out at 0.0967. On to CCGTCGCC, for which the “PBM E-score” value was found to be -0.0908. Turning to CTAATTTA, the “PBM E-score” value was found to be 0.158. Consider CCACTTAC, for which the “PBM E-score” value turned out to be 0.303.

As for TCTTCCCA, the “PBM E-score” value is -0.177. The same measure for CTAAATTA: 0.258; for TAGTATCA: 0.296. For the sequence CATATTGA, the “PBM E-score” value was 0.0883.

As for ACATCATG, the “PBM E-score” value was 0.0711. Consider GCTACGGA, for which the “PBM E-score” value was -0.165.

As to GCTCAAAA, the “PBM E-score” value amounted to -0.00649. With AATTTACG, the “PBM E-score” value is 0.234. In the case of AATGTTCT, the “PBM E-score” value was -0.0398. Under ATAGAATG stands 0.209; under CGGCCGTC, -0.125. As to CTTTATTA, the “PBM E-score” value was 0.0651. The same measure for ACCATCGG: -0.108; for AACATTAG: -0.0325; for AGACTTAA: -0.139. Take CGGGCGTA: the “PBM E-score” value is -0.132. On to TCACCTAA, for which the “PBM E-score” value was found to be 0.142. As for TAAAAACA, the “PBM E-score” value was 0.174.

As for CCTAGGGC, the “PBM E-score” value is -0.254. The same measure for ATTTCTCG: 0.313; for CTTATTGA: 0.125; for AGGTATAT: 0.193. Under AGAATGAC stands 0.0989; under TATCTCAA, 0.261; under CATCTCAC, 0.0306. Take CTCAGGTA: the “PBM E-score” value was determined as 0.0217. For the sequence ATTGGCGG, the “PBM E-score” value was found to be -0.0494. As to CCTCACGC, the “PBM E-score” value was 0.0561. Turning to TCAATGAA, the “PBM E-score” value was found to be 0.159. In the case of CTCAGCGC, the “PBM E-score” value was 0.0746. The same measure for GGATCAAA: 0.0839; for CCTTGAGC: -0.155; for GCATAAGC: 0.276. Regarding CCCCATCC, the “PBM E-score” value stood at 0.00185. The same measure for GCCTTTAC: -0.0984; for GCAAAAGC: -0.0287; for CACCACGG: -0.325. With CTTATTAC, the “PBM E-score” value worked out at 0.236.

As to AATAATGT, the “PBM E-score” value was determined as 0.273. Take GCTTAATA: the “PBM E-score” value amounted to 0.207. As for ACTATTAT, the “PBM E-score” value was 0.137.

ATATAACC: the “PBM E-score” value was 0.188. Consider CGGAGCTC, for which the “PBM E-score” value was found to be -0.269. Consider ATACTTCA, for which the “PBM E-score” value was 0.129. Under CTCACGCC stands -0.0928; under TATATATA, 0.369; under GGCAAAAA, 0.202.

Regarding CCTATCTC, the “PBM E-score” value was 0.0294. For ATAATCAT, the “PBM E-score” value was 0.377. For the sequence ACAACCAG, the “PBM E-score” value was found to be -0.00422. On to GAATAACA, for which the “PBM E-score” value amounted to 0.26.
